# According to PubChem BioAssay:
# Inconclusive results are not listed. Calls of active or inactive are those of the source.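 How the source made its calls, unless noted: active means normalized viability below 100% at a tested concentration; inactive means the rest.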
# Legend:
# [1] = viability loss in pontine glioma line – cell-based, SU-DIPG-XIII, MIPE4.0, CellTiter-Glo, qHTS, dose response (AID 1347061; cut-off not given, nearly all actives have AC50 up to about 37 µM;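 further: cells exposed to compound for 48 hours before readout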); settings: CellTiter-Glo ATP luminescence
# [2] = viability loss in pontine glioma line – cell-based, SU-DIPG-IV, MIPE4.0, CellTiter-Glo, qHTS, dose response (AID 1347063; cut-off not given, nearly all actives have AC50 up to about 30 µM;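 further: compound exposure lasted 48 hours before the viability readout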); settings: CellTiter-Glo ATP luminescence
# [3] = viability loss in pontine glioma line – cell-based, SU-DIPG-XIII, MIPE5.0, CellTiter-Glo, qHTS, dose response (AID 1347064; cut-off not given, nearly all actives have AC50 up to about 23 µM); settings: CellTiter-Glo ATP luminescence
# [4] = growth inhibition of DIPG cells – cell-based, MIPE4.0 library, CellTiter-Glo luminescence, qHTS (AID 1347066; cut-off not given, nearly all actives have AC50 up to about 30 µM;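 further: cells exposed to compound for 48 hours before readout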); settings: SU-DIPG-VI viability, CellTiter-Glo ATP luminescence
# [5] = JHH-DIPG-1 glioma cell viability, MIPE5.0 library, CellTiter-Glo luminescence, qHTS (AID 1347067; cut-off not given, nearly all actives have AC50 up to about 26 µM;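 further: cells exposed to compound for 48 hours before readout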); settings: JHH-DIPG-1 glioma viability, CellTiter-Glo ATP luminescence
# [6] = viability loss with induced miR-34 in A549 – imaging, A549 dox-inducible miR-34, nuclei and caspase counts, primary screen (AID 1347080;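 active means compounds whose cell count with miR-34 switched on is under 0.7 times the count with it off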); settings: A549 miR-34 inducible, Hoechst nuclei count, 48 h
# [7] = MELAS cybrid and Rieske KO viability enhancers – cell-based, MELAS cybrids, Rieske KO mouse fibroblasts, CellTiter-Glo, primary screen (AID 1508586;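 active means mean z-score across replicates of 1.96 or higher in either the MELAS or the Rieske mutant cell line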;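 further: z relative to plate mean and SD of compound and empty wells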); settings: low glucose
# [8] = viability loss in pontine glioma line – cell-based, JHH-DIPG-1, MIPE4.0, CellTiter-Glo, qHTS, dose response (AID 1347062; cut-off not given, nearly all actives have AC50 up to about 27 µM;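 on AC50: cells exposed to compound for two days before readout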); settings: JHH-DIPG-1 viability, CellTiter-Glo ATP luminescence
# [9] = viability loss in pontine glioma line – cell-based, SU-DIPG-XXV, MIPE5.0, CellTiter-Glo, qHTS, dose response (AID 1347065; cut-off not given, nearly all actives have AC50 up to about 26 µM;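 further: cells exposed to compound for 48 hours before ATP readout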); settings: CellTiter-Glo ATP luminescence
# [10] = growth inhibition of DIPG cells – cell-based, MIPE5.0 library, qHTS (AID 1347068; cut-off not given, nearly all actives have IC50 up to about 30 µM;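 on IC50: cells exposed to compound for 48 hours before viability readout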); settings: SU-DIPG-XXV viability
# [11] = drug combination growth inhibition, ovarian cancer – cell-based, oncology-focused library, rucaparib conditional, profiling panel (AID 1508598); settings: patient-derived ovarian cancer cells, CellTiter-Glo viability, 144 h, stronger effect = lower value
# [12] = stronger effect = lower value, cell number ratio, induced over uninduced
# [13] = measured here: relative caspase fold change +Dox/-Dox
# [14] = measured here: total cells with miR-34 induction, stronger effect = lower value
# [15] = measured here: total cells without miR-34 induction
# [16] = MELAS cybrid survival, CellTiter-Glo 48 h, stronger effect = higher value
# [17] = Rieske KO mouse fibroblast survival, CellTiter-Glo 72 h
smiles,measurement,setting,value
CCN(CC)C(=O)c1ccc(C2=CC3(CCNCC3)Oc3cccc(O)c32)cc1,outcome,[1],inactive
same,outcome,[2],inactive
same,outcome,[3],inactive
same,outcome,[4],inactive
same,outcome,[5],inactive
same,fold change,[6]; [12],0.925 (inactive)
same,fold change,[6]; [13],0.955
same,cell count,[6]; [14],8090
same,cell count,[6]; [15],8740
same,z-score,[7]; [16],-0.509 (inactive)
same,z-score,[7]; [17],0.582
CC(=O)OCC1=C(C(=O)O)N2C(=O)[C@@H](N)[C@@H]2SC1,outcome,[1],inactive
same,outcome,[4],inactive
O=C(NCC1CCOCC1)c1cnc(Nc2ccc(Cl)cc2Cl)nc1C(F)(F)F,outcome,[1],inactive
same,AC50,[8],18.7 µM (active)
same,AC50,[2],10.5 µM (active)
same,outcome,[3],inactive
same,outcome,[9],inactive
same,outcome,[4],inactive
same,outcome,[5],inactive
same,outcome,[10],inactive
same,fold change,[6]; [12],0.931 (inactive)
same,fold change,[6]; [13],1.15
same,cell count,[6]; [14],8190
same,cell count,[6]; [15],8790
same,z-score,[7]; [16],-0.266 (inactive)
same,z-score,[7]; [17],-0.797
CNC(=O)c1ccc(N2C(=S)N(c3ccc(C#N)c(C(F)(F)F)c3)C(=O)C23CCC3)cc1F,outcome,[1],inactive
same,AC50,[8],10.5 µM (active)
same,AC50,[2],9.35 µM (active)
same,outcome,[4],inactive
same,outcome,[10],inactive
C[C@@H]1O[C@@H](O[C@@H]2C=C3CC[C@H]4[C@@H](CC[C@]5(C)[C@H](c6ccc(=O)oc6)CC[C@@]45O)[C@@]3(C)CC2)[C@H](O)[C@H](O)[C@@H]1O,AC50,[1],0.00935 µM (active)
same,AC50,[8],0.00469 µM (active)
same,AC50,[2],0.0209 µM (active)
same,AC50,[4],0.00743 µM (active)
CC1(N2CCC(n3c([C@@H]4CCCNC4)nc4ccccc43)CC2)CCCCCCC1,outcome,[1],inactive
same,AC50,[8],14.8 µM (active)
same,IC50,[10],20.9 µM (active)
CCOC(=O)Nc1ccc(NCc2ccc(F)cc2)cc1N,outcome,[1],inactive
same,outcome,[3],inactive
same,outcome,[9],inactive
same,outcome,[4],inactive
same,outcome,[5],inactive
same,outcome,[10],inactive
C[C@]12CC[C@H]3[C@@H](CCC4=CC(=O)CC[C@@H]43)[C@@H]1CC[C@@H]2OC(=O)CCc1ccccc1,outcome,[1],inactive
same,outcome,[8],inactive
same,outcome,[2],inactive
same,outcome,[4],inactive
same,outcome,[10],inactive
CNC(=O)N1N=C(c2ccc(N)cc2)c2cc3c(cc2CC1C)OCO3 (centres undefined),outcome,[8],inactive
same,outcome,[4],inactive
C[C@H]1[C@@H](C(=O)C[C@H]2O[C@@H]3O[C@]4(C)CC[C@H]5[C@H](C)CC[C@@H]([C@H]2C)[C@@]35OO4)O[C@@H]2O[C@]3(C)CC[C@H]4[C@H](C)CC[C@@H]1[C@@]24OO3,outcome,[4],inactive
Cc1sc2c(c1C)C(c1ccc(Cl)cc1)=NC(CC(=O)Nc1ccc(O)cc1)c1nnc(C)n1-2 (centres undefined),outcome,[10],inactive
same,fold change,[6]; [12],0.898 (inactive)
same,fold change,[6]; [13],0.692
same,cell count,[6]; [14],4940
same,cell count,[6]; [15],5500
same,z-score,[7]; [16],-0.542 (inactive)
same,z-score,[7]; [17],-4.37
CN[C@@H]1CC2OC(C)([C@@H]1OC)n1c3ccccc3c3c4c(c5c6ccccc6n2c5c31)C(=O)NC4 (some centres undefined),fold change,[6]; stronger effect = lower value,0.831 (inactive)
same,fold change,[6]; [13],0.918
same,cell count,[6]; [14],692
same,cell count,[6]; [15],832
O=S(=O)(CC1CS1)c1ccc(Oc2ccccc2)cc1 (centres undefined),AC50,[2],20.9 µM (active)
same,AC50,[5],23.5 µM (active)
same,outcome,[10],inactive
same,fold change,[6]; [12],0.961 (inactive)
same,fold change,[6]; [13],0.577
same,cell count,[6]; [14],8270
same,cell count,[6]; [15],8600
same,z-score,[7]; [16],-0.354 (inactive)
same,z-score,[7]; [17],-1.56
same,viability,"[11]; at 0.000305 µM, OCI-C5x cells, with rucaparib 10 µM, 100% = cells with rucaparib alone",114% (inactive)
same,viability,"[11]; at 0.000305 µM, OCI-C5x cells, without rucaparib",110% (inactive)
same,viability,"[11]; at 0.000305 µM, OCI-P5x cells, with rucaparib 20 µM, 100% = cells with rucaparib alone",95.3% (active)
same,viability,"[11]; at 0.000305 µM, OCI-P5x cells, without rucaparib",95.4% (active)
same,viability,"[11]; at 0.00122 µM, OCI-C5x cells, with rucaparib 10 µM, 100% = cells with rucaparib alone",112% (inactive)
same,viability,"[11]; at 0.00122 µM, OCI-C5x cells, without rucaparib",111% (inactive)
same,viability,"[11]; at 0.00122 µM, OCI-P5x cells, with rucaparib 20 µM, 100% = cells with rucaparib alone",98.5% (active)
same,viability,"[11]; at 0.00122 µM, OCI-P5x cells, without rucaparib",92.4% (active)
same,viability,"[11]; at 0.00488 µM, OCI-C5x cells, with rucaparib 10 µM, 100% = cells with rucaparib alone",121% (inactive)
same,viability,"[11]; at 0.00488 µM, OCI-C5x cells, without rucaparib",102% (inactive)
same,viability,"[11]; at 0.00488 µM, OCI-P5x cells, with rucaparib 20 µM, 100% = cells with rucaparib alone",89.9% (active)
same,viability,"[11]; at 0.00488 µM, OCI-P5x cells, without rucaparib",97.6% (active)
same,viability,"[11]; at 0.0195 µM, OCI-C5x cells, with rucaparib 10 µM, 100% = cells with rucaparib alone",122% (inactive)
same,viability,"[11]; at 0.0195 µM, OCI-C5x cells, without rucaparib",112% (inactive)
same,viability,"[11]; at 0.0195 µM, OCI-P5x cells, with rucaparib 20 µM, 100% = cells with rucaparib alone",91% (active)
same,viability,"[11]; at 0.0195 µM, OCI-P5x cells, without rucaparib",94.3% (active)
same,viability,"[11]; at 0.0781 µM, OCI-C5x cells, with rucaparib 10 µM, 100% = cells with rucaparib alone",121% (inactive)
same,viability,"[11]; at 0.0781 µM, OCI-C5x cells, without rucaparib",102% (inactive)
same,viability,"[11]; at 0.0781 µM, OCI-P5x cells, with rucaparib 20 µM, 100% = cells with rucaparib alone",85.3% (active)
same,viability,"[11]; at 0.0781 µM, OCI-P5x cells, without rucaparib",91.2% (active)
same,viability,"[11]; at 0.313 µM, OCI-C5x cells, with rucaparib 10 µM, 100% = cells with rucaparib alone",120% (inactive)
same,viability,"[11]; at 0.313 µM, OCI-C5x cells, without rucaparib",101% (inactive)
same,viability,"[11]; at 0.313 µM, OCI-P5x cells, with rucaparib 20 µM, 100% = cells with rucaparib alone",84.7% (active)
same,viability,"[11]; at 0.313 µM, OCI-P5x cells, without rucaparib",93.5% (active)
same,viability,"[11]; at 1.25 µM, OCI-C5x cells, with rucaparib 10 µM, 100% = cells with rucaparib alone",117% (inactive)
same,viability,"[11]; at 1.25 µM, OCI-C5x cells, without rucaparib",111% (inactive)
same,viability,"[11]; at 1.25 µM, OCI-P5x cells, with rucaparib 20 µM, 100% = cells with rucaparib alone",79% (active)
same,viability,"[11]; at 1.25 µM, OCI-P5x cells, without rucaparib",82.1% (active)
same,viability,"[11]; at 5 µM, OCI-C5x cells, with rucaparib 10 µM, 100% = cells with rucaparib alone",108% (inactive)
same,viability,"[11]; at 5 µM, OCI-C5x cells, without rucaparib",110% (inactive)
same,viability,"[11]; at 5 µM, OCI-P5x cells, with rucaparib 20 µM, 100% = cells with rucaparib alone",80.3% (active)
same,viability,"[11]; at 5 µM, OCI-P5x cells, without rucaparib",81.4% (active)
CCCCCCCCCCCCCCCC(=O)OC[C@H](COP(=O)([O-])OCC[N+](C)(C)C)OC(=O)CCCC=O,fold change,[6]; [12],0.934 (inactive)
same,fold change,[6]; [13],2.44
same,cell count,[6]; [14],5310
same,cell count,[6]; [15],5690
C=C1[C@@H](O)[C@@H]2O[C@@]3(CCC2O[C@@H]1[C@@H](O)C[C@H](C)C1O[C@@]2(CCCCO2)CC[C@H]1C)CC[C@H](/C=C/[C@@H](C)[C@@H]1CC(C)=C[C@@]2(O[C@H](C[C@@](C)(O)C(=O)O)CC[C@H]2O)O1)O3 (some centres undefined),fold change,[6]; [12],0.897 (inactive)
same,fold change,[6]; [13],0.814
same,cell count,[6]; [14],423
same,cell count,[6]; [15],472
Cc1sc2c(c1C)C(c1ccc(Cl)cc1)=NC(CC(N)=O)c1nnc(C)n1-2 (centres undefined),outcome,[5],inactive
same,outcome,[10],inactive
same,fold change,[6]; [12],0.978 (inactive)
same,fold change,[6]; [13],0.427
same,cell count,[6]; [14],5420
same,cell count,[6]; [15],5540
same,z-score,[7]; [16],0.425 (inactive)
same,z-score,[7]; [17],-3.88
CCCCC/C=C\C/C=C\C/C=C\C/C=C\CCCC(=O)Nc1ccc([N+](=O)[O-])cc1,fold change,[6]; [12],1.04 (inactive)
same,fold change,[6]; [13],1.21
same,cell count,[6]; [14],5860
same,cell count,[6]; [15],5630
CCCCC/C=C\C/C=C\C/C=C\C/C=C\CCCC(=O)NC[C@@H](C)O,fold change,[6]; [12],0.961 (inactive)
same,fold change,[6]; [13],0.786
same,cell count,[6]; [14],5790
same,cell count,[6]; [15],6030
